Results: PubChem BioAssay AID1053118 (Broad Institute, 2014)
Entries with a potency or affinity are not part of this list. The source made the active and inactive calls.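 How the source made its calls: active means fitted half-maximal concentration for ATP signal loss at most twice the top valid dose; inconclusive means flat curve between -70 and -30%, or an invalid fit; inactive means flat within ±30%, wrong direction, or potency past limit.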

Assay: HepG2 cell cytotoxicity, dose response, cytotoxicity control, cherry-picks, set 5 (AID 1053118)

**Q.** With `C[C@H](O)C#Cc1ccc2c(c1)O[C@H](CN(C)C)[C@H](C)CN([C@@H](C)CO)S2(=O)=O` as the compound, how does the outcome read?
**A.** inactive

**Q.** Which outcome does the source give for `N#C[C@@H]1[C@H](c2ccccc2C2=CCCCC2)[C@H](CO)N1S(=O)(=O)c1ccccc1` here?
**A.** inactive

**Q.** Which outcome does the source give for `CCOc1ccccc1NC(=O)c1c(NC(=O)CCC(=O)O)sc2c1CCCCC2` here?
**A.** inactive

**Q.** For `Cc1ccc(O)c(-c2cc(-c3cccc(Br)c3)n[nH]2)c1`, which outcome is on record?
**A.** inactive

**Q.** Which outcome does the source give for `COc1cccc(CN2CCN(C(=O)c3ccc(-c4ccccc4)cc3)CC2)c1OC` here?
**A.** inactive

**Q.** With `CC(C)Cc1nnc(NC(=O)CSc2nc(N)cc(=O)[nH]2)s1` as the compound, how does the outcome read?
**A.** inactive

**Q.** Which outcome does the source give for `CO[C@H]1CN(C)C(=O)c2cc(NC(=O)Nc3cc(Cl)cc(Cl)c3)ccc2OC[C@@H](C)NC[C@@H]1C` here?
**A.** inactive

**Q.** Which outcome does the source give for `CCOc1cccc(C(=O)Nc2ccc(N(CC)CC)cc2)c1` here?
**A.** inactive

**Q.** For `COc1ccc(CCNC(=O)C2CCN(Cc3nc(-c4ccccc4F)oc3C)CC2)cc1OC`, which outcome is on record?
**A.** inactive

**Q.** Which outcome does the source give for `N#Cc1ccc(-c2ccc3c(c2)[C@@H]2[C@@H](CCN2S(=O)(=O)c2cccc(F)c2)[C@@H](CO)N3)cc1` here?
**A.** inactive

**Q.** Which outcome does the source give for `COCC(=O)Nc1ccc2c(c1)C(=O)N(C)[C@@H]1CC[C@H](CC(=O)NCc3ccccc3Cl)O[C@@H]1CO2` here?
**A.** inactive

**Q.** Which outcome does the source give for `C[C@@H]1CN([C@@H](C)CO)C(=O)c2cc(NC(=O)CCCN(C)C)ccc2O[C@H]1CN(C)Cc1ccc(-c2ccccc2)cc1` here?
**A.** inactive

**Q.** For `Cc1ccc(S(=O)(=O)N2CC3(C)CN(S(=O)(=O)c4ccc(C)cc4)CC(C)(C2)C3=O)cc1`, which outcome is on record?
**A.** inactive

**Q.** Which outcome does the source give for `C[C@@H]1CN([C@@H](C)CO)C(=O)c2cc(-c3ccccc3)cnc2O[C@@H]1CN(C)Cc1ccccc1` here?
**A.** inactive

**Q.** For `COc1cccc(S(=O)(=O)N2CC[C@@H]3[C@H]2c2cc(-c4ccc(C#N)cc4)ccc2N[C@@H]3CO)c1`, which outcome is on record?
**A.** inactive

**Q.** For `C[C@@H]1CN([C@H](C)CO)C(=O)c2cccc(NC(=O)Nc3ccc(C(F)(F)F)cc3)c2O[C@H]1CN(C)C(=O)Nc1cccc2ccccc12`, which outcome is on record?
**A.** inactive

**Q.** With `CCc1ccc(NC(=O)CSc2nnc(-c3ccco3)o2)cc1` as the compound, how does the outcome read?
**A.** inactive

**Q.** For `C[C@H]1CN([C@@H](C)CO)C(=O)c2cc(NC(=O)CCCN(C)C)ccc2O[C@@H]1CN(C)Cc1ccc(-c2ccccc2)cc1`, which outcome is on record?
**A.** inactive

**Q.** For `O=C(CC1Nc2ccccc2NC1=O)Nc1ccc2c(c1)OCO2` (centres undefined), which outcome is on record?
**A.** inactive

**Q.** With `COc1ccccc1CC(=O)OC(C)C(=O)Nc1ccc(S(=O)(=O)N2CCCCC2)cc1` (centres undefined) as the compound, how does the outcome read?
**A.** inactive

**Q.** With `CN1CCN(C(=O)c2cccc(-c3cnc4cnc(-c5ccccc5Oc5ccccc5)cn34)c2)CC1` as the compound, how does the outcome read?
**A.** inactive

**Q.** For `O=C(CN1CCCC1)Nc1ccc(Oc2ccc(NC(=O)CN3CCCC3)cc2)cc1`, which outcome is on record?
**A.** inactive

**Q.** Which outcome does the source give for `COc1cccc(CNC(=O)CCc2nnc3ccc(NCCCN4CCCC4=O)nn23)c1` here?
**A.** inactive

**Q.** Which outcome does the source give for `C[C@H](CO)N1C[C@H](C)[C@H](CN(C)C(=O)Nc2cccc3ccccc23)Oc2c(NC(=O)Nc3ccc(C(F)(F)F)cc3)cccc2C1=O` here?
**A.** inactive
